According to PubChem BioAssay (NCI):
Compounds without any hit were thinned out: in the full panel of roughly 83,000, 20% have a hit.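 Treatment: one concentration, 48 hours, 96-well format. Scoring: percent growth, with anything below 10 considered active.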 Calls of active or inactive are those of the source.

How the values were obtained:
Test in all cases: NCI-60 one-dose screen, 48 h (100 = growth as untreated, 0 = no growth, -100 = all killed)
Details in all cases: 10 µM
NCI-H23 lung = system: NCI-H23 lung
NCI-H226 lung = system: NCI-H226 lung
NCI-H322M lung = system: NCI-H322M lung
HOP-62 NSCLC = system: HOP-62 NSCLC
NCI-H460 lung = system: NCI-H460 lung
HOP-92 NSCLC = system: HOP-92 NSCLC
NCI-H522 lung = system: NCI-H522 lung
A549/ATCC NSCLC = system: A549/ATCC NSCLC
786-0 renal = system: 786-0 renal
COLO 205 colon = system: COLO 205 colon

Measured: growth

N#Cc1ccc(-n2cnc(NC(=O)[C@H]3CCN(C#N)C3)c2)cc1
inactive: NCI-H23 lung 19.8% | NCI-H226 lung 26.4% | NCI-H322M lung 43.5% | HOP-62 NSCLC 23% | NCI-H460 lung 15.3% | HOP-92 NSCLC 42% | A549/ATCC NSCLC 23.8% | 786-0 renal 23.7%
active: NCI-H522 lung -37.8% | COLO 205 colon -55.3%

CC(=O)/C(=C\c1ccc(Cl)cc1)c1ccccc1
active: NCI-H226 lung 8.66% | NCI-H460 lung 6.31% | HOP-92 NSCLC -0.736% | NCI-H522 lung -1.57% | COLO 205 colon -40.5%
inactive: NCI-H23 lung 20.1% | NCI-H322M lung 49.1% | HOP-62 NSCLC 32% | A549/ATCC NSCLC 17.1% | 786-0 renal 22.9%

C[N+]1=C(/C=C/c2ccc(I)cc2)C(C)(C)c2ccccc21
inactive: NCI-H23 lung 82% | NCI-H226 lung 104% | NCI-H322M lung 89.1% | HOP-62 NSCLC 108% | NCI-H460 lung 103% | HOP-92 NSCLC 65% | NCI-H522 lung 68.8% | A549/ATCC NSCLC 109% | 786-0 renal 97.4% | COLO 205 colon 95%

COC1OC2COC(c3ccccc3)OC2C(=O)C1NC(=O)c1ccccc1 (stereo not given)
inactive: NCI-H23 lung 100% | NCI-H226 lung 106% | NCI-H322M lung 106% | HOP-62 NSCLC 86.9% | NCI-H460 lung 97.2% | HOP-92 NSCLC 79.3% | NCI-H522 lung 95.2% | A549/ATCC NSCLC 105% | 786-0 renal 109% | COLO 205 colon 97.2%

O=C(O)CNS(=O)(=O)c1ccc(OCCOc2ccc(S(=O)(=O)NCC(=O)O)cc2)cc1
inactive: NCI-H23 lung 95.9% | NCI-H226 lung 100% | NCI-H322M lung 97.4% | HOP-62 NSCLC 92.8% | NCI-H460 lung 109% | HOP-92 NSCLC 104% | NCI-H522 lung 88.9% | A549/ATCC NSCLC 104% | 786-0 renal 104% | COLO 205 colon 99.8%

c1ccc(C2CCCCC2)c(OCCCCCN2CCNCC2)c1
active: NCI-H460 lung 4.61% | COLO 205 colon -74.6%
inactive: NCI-H23 lung 71.2% | NCI-H226 lung 84.7% | NCI-H322M lung 72.6% | HOP-62 NSCLC 78.9% | HOP-92 NSCLC 29.4% | NCI-H522 lung 60.8% | A549/ATCC NSCLC 53% | 786-0 renal 60.1%

Cc1ccc2nc(-c3ccc(OCC(=O)N=Nc4c(O)[nH]c5ccccc45)cc3)[nH]c2c1
active: NCI-H460 lung -13.4%
inactive: NCI-H23 lung 94.9% | NCI-H226 lung 92.6% | NCI-H322M lung 91.3% | HOP-62 NSCLC 104% | HOP-92 NSCLC 81.9% | NCI-H522 lung 79.4% | A549/ATCC NSCLC 79.2% | 786-0 renal 36.1% | COLO 205 colon 58.4%

COc1ccc(-c2nnc(COc3ccc(NC(=O)Nc4ccccc4)cc3F)o2)cc1
inactive: NCI-H23 lung 92.4% | NCI-H226 lung 95.2% | NCI-H322M lung 90.1% | HOP-62 NSCLC 89.2% | NCI-H460 lung 84.4% | HOP-92 NSCLC 52.2% | NCI-H522 lung 52.5% | A549/ATCC NSCLC 93.3% | 786-0 renal 79.1% | COLO 205 colon 110%

O=C(NCc1cn(Cc2cccc(Oc3ccccc3)c2)nn1)c1cccnc1Nc1ccccc1
inactive: NCI-H23 lung 51.9% | NCI-H226 lung 61.5% | NCI-H322M lung 76.9% | HOP-62 NSCLC 54.8% | NCI-H460 lung 27% | HOP-92 NSCLC 34.9% | NCI-H522 lung 54.5% | A549/ATCC NSCLC 50.6% | 786-0 renal 51.4% | COLO 205 colon 69.9%

COc1ccc(Cn2cc3c(c2-c2cc(OC)c(OC)c(OC)c2)CCc2cnoc2-3)cc1[N+](=O)[O-]
active: NCI-H460 lung 7.93% | COLO 205 colon 1.15%
inactive: NCI-H23 lung 26.1% | NCI-H226 lung 47.5% | NCI-H322M lung 26.7% | HOP-62 NSCLC 56.6% | HOP-92 NSCLC 64% | NCI-H522 lung 46.2% | A549/ATCC NSCLC 34% | 786-0 renal 34.3%

COc1cc(-c2n/c(=C\c3c(O)[nH]c4ccccc34)cc3c2=Nc2ccccc2-3)cc(OC)c1OC
active: NCI-H460 lung 3.31% | NCI-H522 lung -7.72% | A549/ATCC NSCLC 9.21% | COLO 205 colon -49.2%
inactive: NCI-H23 lung 22.9% | NCI-H226 lung 22% | NCI-H322M lung 47.3% | HOP-62 NSCLC 41.4% | HOP-92 NSCLC 22.9% | 786-0 renal 16.7%

CCNC1(NC#N)CCCCC1
inactive: NCI-H23 lung 102% | NCI-H226 lung 95.6% | NCI-H322M lung 113% | HOP-62 NSCLC 109% | NCI-H460 lung 113% | HOP-92 NSCLC 85% | NCI-H522 lung 123% | A549/ATCC NSCLC 91.4% | 786-0 renal 100% | COLO 205 colon 111%

O=C(NNC(=O)c1ccncc1)Nc1ccc([N+](=O)[O-])cc1
inactive: NCI-H23 lung 94.7% | NCI-H226 lung 115% | NCI-H322M lung 105% | HOP-62 NSCLC 97% | NCI-H460 lung 105% | HOP-92 NSCLC 103% | NCI-H522 lung 88.5% | A549/ATCC NSCLC 106% | 786-0 renal 107% | COLO 205 colon 112%

CCSc1nc2c([nH]1)c(=O)n(C)c(=S)n2C
inactive: NCI-H23 lung 98.6% | NCI-H226 lung 117% | NCI-H322M lung 117% | HOP-62 NSCLC 98% | NCI-H460 lung 107% | HOP-92 NSCLC 103% | NCI-H522 lung 102% | A549/ATCC NSCLC 107% | 786-0 renal 100% | COLO 205 colon 106%
